Source: PubChem (National Center for Advancing Translational Sciences (NCATS))
The full list was thinned out, with hits kept by preference.
KDM5B inh: blocks human KDM5B histone demethylase activity; KDM5B demethylase, FDH-coupled NADH fluorescence (FDH is formaldehyde dehydrogenase); Potency, µM (titrated, usually from 57.7 µM), actives largely listed as inhibitors; actives 2.6% (n = 220,000); AID 1347165; active means well fitted inhibition curve with a large enough effect; further: nearly all actives have a fitted effect of over 70% in size
Target sequence (Q9UGL1 whole entry, looked up): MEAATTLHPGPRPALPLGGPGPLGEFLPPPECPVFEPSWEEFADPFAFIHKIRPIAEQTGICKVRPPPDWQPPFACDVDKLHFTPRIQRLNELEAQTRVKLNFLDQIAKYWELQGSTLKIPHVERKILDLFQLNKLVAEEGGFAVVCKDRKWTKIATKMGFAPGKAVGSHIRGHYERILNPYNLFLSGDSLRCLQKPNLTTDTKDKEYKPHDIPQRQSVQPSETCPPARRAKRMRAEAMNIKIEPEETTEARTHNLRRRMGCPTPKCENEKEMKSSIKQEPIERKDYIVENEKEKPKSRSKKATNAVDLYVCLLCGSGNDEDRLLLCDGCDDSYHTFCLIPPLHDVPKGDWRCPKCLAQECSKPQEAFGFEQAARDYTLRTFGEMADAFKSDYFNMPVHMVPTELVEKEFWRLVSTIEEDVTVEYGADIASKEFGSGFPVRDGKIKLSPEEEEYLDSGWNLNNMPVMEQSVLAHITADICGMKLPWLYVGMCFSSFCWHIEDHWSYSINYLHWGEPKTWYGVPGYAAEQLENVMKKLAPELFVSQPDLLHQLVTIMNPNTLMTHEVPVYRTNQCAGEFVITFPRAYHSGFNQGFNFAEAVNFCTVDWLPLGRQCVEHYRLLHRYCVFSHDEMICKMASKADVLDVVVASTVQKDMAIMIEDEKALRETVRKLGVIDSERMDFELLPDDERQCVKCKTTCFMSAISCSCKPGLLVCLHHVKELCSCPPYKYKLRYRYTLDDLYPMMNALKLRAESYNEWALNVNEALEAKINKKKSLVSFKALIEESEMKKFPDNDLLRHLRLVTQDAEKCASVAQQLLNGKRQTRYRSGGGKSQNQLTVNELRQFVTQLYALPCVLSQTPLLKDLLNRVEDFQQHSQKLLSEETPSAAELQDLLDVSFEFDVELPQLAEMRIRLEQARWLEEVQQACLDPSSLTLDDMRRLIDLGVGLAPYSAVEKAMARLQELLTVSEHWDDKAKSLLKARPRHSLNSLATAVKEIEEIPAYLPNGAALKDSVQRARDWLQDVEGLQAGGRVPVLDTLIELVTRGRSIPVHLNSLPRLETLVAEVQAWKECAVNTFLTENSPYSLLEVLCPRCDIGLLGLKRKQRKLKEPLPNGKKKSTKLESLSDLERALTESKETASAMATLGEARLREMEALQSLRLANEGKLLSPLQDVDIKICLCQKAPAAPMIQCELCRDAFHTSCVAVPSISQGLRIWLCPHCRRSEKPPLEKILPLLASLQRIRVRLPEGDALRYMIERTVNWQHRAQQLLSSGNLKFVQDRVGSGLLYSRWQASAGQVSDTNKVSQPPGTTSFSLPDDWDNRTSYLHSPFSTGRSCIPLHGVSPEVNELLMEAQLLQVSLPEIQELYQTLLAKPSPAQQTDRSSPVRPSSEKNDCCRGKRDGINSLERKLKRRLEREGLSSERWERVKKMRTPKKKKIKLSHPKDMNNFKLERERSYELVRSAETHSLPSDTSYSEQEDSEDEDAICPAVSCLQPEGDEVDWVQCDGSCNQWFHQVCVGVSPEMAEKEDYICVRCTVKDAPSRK
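KDM5BΔAP (200 nM final) in 50 mM HEPES pH 7.5, 0.01% Tween-20 was preincubated 10 min at RT with compound over a concentration range. Substrate mix (H3K4me3 12.5 µM, α-KG 25 µM, Fe²⁺, ascorbate, NAD⁺, FDH) was added, and NADH fluorescence change over 30 min gave dose-response curves.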
Of the large screens only hits and unclear results are named; the others gave an inactive call.

CC(C)C(NC(=O)N1CCC(NS(=O)(=O)c2cccs2)CC1)c1ccc(F)cc1 (centres undefined)	none
O=C(Nc1ccc(Cl)cc1)N1CCc2nc(-c3ccc(Cl)cc3)nc(-c3ccccc3)c2C1	none
COc1ccc(CNC(=O)c2cc3n(n2)CC(c2ccc4c(c2)OCO4)OC3)cc1OC (centres undefined)	KDM5B inh 25µM
CS(=O)(=O)c1ccc(CN2C[C@H](O)C[C@H]2c2nc(-c3cnccn3)no2)cc1	KDM5B inh 35µM
COc1cccc(-c2ocnc2C(=O)Nc2cccc(C)c2C)c1	none
O=C(COc1ccccc1)Nc1ccc(OCc2cc(=O)n3ccsc3n2)cc1	none
COc1ccc(NC(=O)CSc2nnc(NC(=O)Nc3ccccc3)s2)cc1OC	none
O=C(NCc1cccs1)C1CCCN(c2nc3ncccc3o2)C1 (centres undefined)	none
CCc1cc(=O)n(CC(=O)Nc2cc(OC)ccc2OC)c(N2CCOCC2)n1	none
O=C(O)C[C@@H]1CCN(C(=O)C2CCC2)C[C@@H]1CCN1CCN(c2ccc(F)cc2)CC1	none
COC(=O)c1ccccc1-c1ccc(C(C)=O)o1	none
Cc1noc2nc(-c3ccccc3F)cc(C(=O)NCc3ccc(N4CCOCC4)nc3)c12	none
Cc1ccc(CNC(=O)c2ccc(N3CCCC3)c(NC(=O)Nc3ccc(C)cc3)c2)cc1	none
CC(C)c1noc(C2CCCN2C(=O)c2cc(-c3cccs3)n(C)n2)n1 (centres undefined)	none
O=C(NCc1ccccn1)c1ccc(OC2CCN(Cc3ccccc3O)CC2)cc1	none
Cc1ccc(-c2noc([C@@H]3C[C@H](NC(=O)Nc4cccc(F)c4)CN3C)n2)cc1	none
O=C(c1csnn1)N1CCCC(CCc2c(F)cccc2F)C1 (centres undefined)	none
COc1ccc(CN2CCN(Cc3ccc(OCc4ccncc4)cc3)CC2)cc1	none
Cc1ccc(C(=O)c2ccccc2C(=O)NC2CCCC2)cc1	none
COc1ccc(NC(=O)N2C[C@@H]3C[C@H](C2)c2ccc(NC(=O)c4cccs4)c(=O)n2C3)cc1	none
C[C@@]1(O)CCN(Cc2cccc(F)c2F)C[C@H]1N1CCCC1	none
CN1CCCN(CC(=O)N2CCN(C)C3(CCNC(=O)CC3)C2)CC1 (centres undefined)	none
CN(C)C(=O)c1cccnc1-c1ccc(S(C)(=O)=O)cc1	none
Cc1cc(C)c([S+](=O)([O-])c2nnn3c2nc(N2CCC(F)CC2)c2ccccc23)c(C)c1	KDM5B inh 79µM
O=c1[nH]c(O)c(N=Nc2ccc(Cl)c(S(=O)(=O)Nc3ccccc3Cl)c2)c(=O)[nH]1	none
O=C(c1cccn1C1CC1)N1CCC(CO)(CN2CCCC2)CC1	none
COc1ccc2[nH]c(C(=O)NCC(=O)N3CCCCCCNC(=O)CC3c3ccccc3)cc2c1 (centres undefined)	KDM5B inh 16µM
CCOCC1(C)COc2ccc(C(=O)Nc3cccc(OC)c3)cc2N1 (centres undefined)	KDM5B inh 32µM
CCCC1(CO)CCCN(Cc2ccc(OCC(=O)N3CCCC3)cc2)C1 (centres undefined)	none
O=C(NC1CCCCC1)C1CCCN(S(=O)(=O)c2cccc3cccnc23)C1 (centres undefined)	none
Cc1ccccc1-c1nnn(CC(=O)N2CCC(c3nc4ccccc4s3)CC2)n1	none
CCCC1CCC(c2ccc(OC(=O)c3ccncc3)cc2)CC1 (centres undefined)	none
Cc1ccc(C(=O)Nc2ccc(C(=O)OCc3cc(=O)n4nc(C5CC5)sc4n3)cc2)cc1	none
CC(C)C[C@@H](NC(=O)[C@@H]1C[C@@H](NC(=O)c2cnccn2)CCN1C(=O)COCC(=O)O)C(N)=O	none
O=C(NC1CCCCC1)c1cnc2c(c1)N([S+](=O)([O-])c1cccnc1)CCC2	none
CCOc1ccccc1-c1noc(-c2nnn3c2COC(c2ccc(C)cc2C)C3)n1 (centres undefined)	none
COCCCNC(=O)CSc1nc2cc3c(cc2c(=O)n1CCCC(=O)NCc1ccc2c(c1)OCO2)OCO3	none
Cc1cccc(NC(=O)Cc2nc(-c3c(N)n(CC(C)C)c(=O)n(C)c3=O)cs2)c1	none
O=C(CC1C(=O)N(c2ccccc2)C(=O)N1CCc1cccs1)Nc1ccc(Cl)cc1 (centres undefined)	none
Cc1ccc(-c2cc3c(=O)n(CCNC(=O)c4ccccc4F)ccn3n2)cc1C	KDM5B inh 20µM
CC(C)c1ccc(N2C(=O)[C@@H]3C[C@@H](NC(=O)C4CCN(c5nccc(C(F)(F)F)n5)CC4)CCN3C2=O)cc1	KDM5B inh 28µM
COc1ccccc1CCC(=O)N1CCC(n2nccc2NC(=O)CC(C)C)CC1	none
CN(C)C(=O)c1ccc(-c2ccc(N3CCCCCC3)nc2)cc1	KDM5B inh 28.2µM
COc1ccc(S(=O)(=O)N(CCc2ccccc2)CC(=O)NCc2ccccc2)cc1	none
CCc1cc(CN2CCCC(C(=O)Nc3ccc(-n4ccnc4C)cc3)C2)on1 (centres undefined)	none
COc1ccc(C)cc1NC(=O)N1CCC2(CCNC(=O)CC2)CC1	none
COc1cc(OC)c(OC)cc1/C=N/NC(=O)c1ccc2nc[nH]c2c1	none
CNC(=O)C1CCN(C(=O)c2coc(COc3ccc4ccc(OC)cc4c3)n2)C1 (centres undefined)	none
COc1cccc(-c2cc3c(=O)n(CCNC(=O)c4cc(F)ccc4F)ccn3n2)c1	none
CC(C)NC(=O)C1(C)CN(Cc2ccccc2)Cc2ccc(N3CCOCC3)nc21 (centres undefined)	KDM5B inh 28.2µM
CC(=O)c1ccc(NC(=O)Cn2ccn3nc4c(c3c2=O)CCCC4)cc1	none
O=C(NC1CCCCC1)c1cc(-n2cnnc2)ccc1Cl	none
COCCNc1ncc(-c2ccc(O)cc2)c2c1OCC2	KDM5B inh 32µM
COc1ccc(OC)c(CNC(=O)C2COc3ccccc3C2)c1 (centres undefined)	none
COc1cccc(CCC(=O)NC2CCc3nn(CC4CC4)c(=O)n3CC2)c1 (centres undefined)	none
COCCC(=O)N1CCC(c2noc(COc3ccc(F)cc3)n2)C1 (centres undefined)	none
